From PubChem
tim23-1 inh = inhibits growth of tim23-1 mutant yeast. S. cerevisiae tim23-1 growth, BacTiter-Glo luminescence, 24 h. AID 463212. 330,000 compounds, 1.3% hits. inhibition, % at 20 µM;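 active means growth inhibition of the mutant yeast at or above 50%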;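 further: temperature-sensitive mutant grown at 25 °C; plate controls were DMSO-treated mutant yeast for no effect and medium wells lacking yeast for full effect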
NALP3 yeast inh = NALP3 inhibition in yeast | Yeast reconstituted NLRP3/ASC/caspase-1, beta-gal luminescence, 24 h | inhibition, % at 10 µM | 330,000 compounds, 0.39% hits | AID 2825;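 active means inhibition of 50% or more; inactive means inhibition below 50%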;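 further: plate controls were induced DMSO wells for no effect and uninduced yeast grown without galactose for full effect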
CR mimetic SO = yeast age-related superoxide inhibition as caloric restriction mimetic | superoxide response (% of plate mean), % at 10 µM | 330,000 compounds, 0.18% hits | S. cerevisiae aged cells, superoxide DHE fluorescence; hits give low values;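 active means superoxide response under a set limit, about three screen SD below normal, cut at about 65% in these data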;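 further: yeast aged for seven days with compound at 30 °C before DHE staining; 100% = average MFI of all compound-treated wells on the plate with controls excluded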
TIM10 inh = TIM10 yeast growth inhibition. S. cerevisiae TIM10 strain growth, BacTiter-Glo luminescence, 24 h. inhibition, % at 10 µM. 330,000 compounds, 1.4% hits;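 active means inhibition of 40% or more at the single tested concentration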;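 further: wild-type TIM10 isogenic control strain grown at permissive 25 °C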
tim10-1 inh = tim10-1 yeast growth inhibition. S. cerevisiae tim10-1 ts strain growth, BacTiter-Glo, 24 h. inhibition, % at 20 µM. 330,000 compounds, 2.2% hits. AID 463190;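 active means inhibition of at least 40%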;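 further: mutant grown at 25 °C; 0% = DMSO wells with yeast and 100% = wells holding no yeast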
tim23-1 conf = confirmation of tim23-1 mutant yeast growth inhibitors; shares compounds with tim23-1 inh; S. cerevisiae tim23-1 growth, BacTiter-Glo luminescence, 24 h; inhibition, % at 20 µM; 4,400 compounds, 83% hits; AID 463218;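 active means inhibition above about 39% in either of two replicate wells at 20 µM, limit read from the data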;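 further: temperature-sensitive tim23-1 mutant grown at 25 °C; 0% = DMSO wells with yeast and 100% = medium wells without yeast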
* hit, by the source's call. In the library only some 3.8% were active in any assay of this set; here they are far more common.

Results for Cc1ccc(O)c(C2=Nc3ccccc3N=C(c3cccs3)C2)c1 ?
tim23-1 inh: 6.5; NALP3 yeast inh: 5.0; CR mimetic SO: 98.2; TIM10 inh: 12.3; tim10-1 inh: 11.4

Results for CCOC(=O)C(=CNNc1ccccc1)C(=O)OCC ?
tim23-1 inh: 52.4*; NALP3 yeast inh: 19.3; CR mimetic SO: 80.5; TIM10 inh: 19.5; tim10-1 inh: 39.6; tim23-1 conf: 79.3*

What do the screens show for `Cc1ccc2nc(-c3ccncc3)c(NC3CCCC3)n2c1`?
tim23-1 inh: 24.6; NALP3 yeast inh: 7.2; CR mimetic SO: 98.9; TIM10 inh: -1.9; tim10-1 inh: 7.7

How did O=C(Oc1ccc(Cl)c2cccnc12)c1ccco1 do in these assays?
tim23-1 inh: 51.8*; NALP3 yeast inh: 17.9; CR mimetic SO: 88.1; TIM10 inh: 22.6; tim10-1 inh: 26.6; tim23-1 conf: 45.7*

Results for Cc1ccc(Nc2cc(C)c3ccc(O)cc3n2)cc1C ?
tim23-1 inh: 81.9*; NALP3 yeast inh: 27.3; CR mimetic SO: 108.6; TIM10 inh: 10.9; tim10-1 inh: -16.4; tim23-1 conf: 35.9*

How did O=C(Nc1cccnc1)C(Cc1ccccc1)n1cccc1 (stereo unspecified) do in these assays?
tim23-1 inh: 3.7; NALP3 yeast inh: -3.2; CR mimetic SO: 115.0; TIM10 inh: 3.9; tim10-1 inh: 16.0

How did CCC(CC)C(=O)Nc1c(C(=O)N2CCN(c3ccccc3)CC2)oc2ccccc12 do in these assays?
tim23-1 inh: 51.2*; NALP3 yeast inh: 7.0; CR mimetic SO: 99.3; TIM10 inh: 28.1; tim10-1 inh: 39.0; tim23-1 conf: 42.0*

What do the screens show for `CCC(=O)CN(Cc1cc(OC)ccc1OC)S(=O)(=O)c1ccccc1Br`?
tim23-1 inh: 57.7*; CR mimetic SO: 109.3; TIM10 inh: 2.4; tim10-1 inh: 27.7; tim23-1 conf: 26.1

What do the screens show for `CCn1c(=O)c(C(=O)NCc2ccccc2)c(O)c2ccccc21`?
tim23-1 inh: 36.0; NALP3 yeast inh: 13.8; CR mimetic SO: 87.1; TIM10 inh: -14.3; tim10-1 inh: -43.4

Results for CN(C)C(=O)c1ccc(NC(=O)CN2CCc3cc4c(cc3C2)OCCCO4)cc1 ?
tim23-1 inh: 4.8; NALP3 yeast inh: 8.9; CR mimetic SO: 91.2; TIM10 inh: -1.5; tim10-1 inh: 13.4

Results for CN(C)c1ccc(/C=N/NC(=O)c2ccc3c(c2)OCCO3)cc1 ?
tim23-1 inh: 57.5*; NALP3 yeast inh: 26.4; CR mimetic SO: 104.4; TIM10 inh: 7.8; tim10-1 inh: -8.8; tim23-1 conf: 37.9

Results for Cc1nnc2n(Cc3ccccc3)c(=O)c3c4c(sc3n12)COC(C(C)C)C4 (stereo unspecified) ?
tim23-1 inh: 54.9*; NALP3 yeast inh: 7.2; CR mimetic SO: 107.9; TIM10 inh: -1.0; tim10-1 inh: 26.4; tim23-1 conf: 37.8

How did Cc1ccc(C)n1-c1ccc(NC(=O)c2ccccc2)cc1 do in these assays?
tim23-1 inh: 26.4; NALP3 yeast inh: 4.1; CR mimetic SO: 101.3; TIM10 inh: -8.9; tim10-1 inh: 12.9

How did COc1ccc2occ(C(=O)c3ccccc3)c2c1 do in these assays?
tim23-1 inh: 15.7; NALP3 yeast inh: 4.0; CR mimetic SO: 97.8; TIM10 inh: 5.2; tim10-1 inh: 16.2

How did COC(=O)CCN(Cc1cc(OC)ccc1OC)S(=O)(=O)c1ccccc1Br do in these assays?
tim23-1 inh: 54.3*; CR mimetic SO: 102.2; TIM10 inh: 13.4; tim10-1 inh: 28.1; tim23-1 conf: 36.2

How did CCN(CC(=O)Nc1c(F)cccc1F)C(=O)c1ccc(Cl)c(S(=O)(=O)N2CCCC2)c1 do in these assays?
tim23-1 inh: 19.5; NALP3 yeast inh: 34.1; CR mimetic SO: 90.3; TIM10 inh: 5.5; tim10-1 inh: 26.0

How did Cc1ccc2nc(-c3ccc(NC(=O)CN4C(=O)NC(C)(c5ccc(OC(F)F)cc5)C4=O)cc3)sc2c1 (stereo unspecified) do in these assays?
tim23-1 inh: -7.9; NALP3 yeast inh: -1.1; CR mimetic SO: 99.9; TIM10 inh: 9.2; tim10-1 inh: 3.2

Results for O=c1c(Cl)c(NCc2ccco2)cnn1C12CC3CC(CC(C3)C1)C2 ?
tim23-1 inh: 31.3; NALP3 yeast inh: 18.3; CR mimetic SO: 80.1; TIM10 inh: -11.5; tim10-1 inh: -21.0

Results for COc1ccccc1NC(=S)NC(=O)CC(C)C ?
tim23-1 inh: 51.4*; NALP3 yeast inh: 23.0; CR mimetic SO: 107.7; TIM10 inh: 25.3; tim10-1 inh: 28.1; tim23-1 conf: 27.1

What do the screens show for `c1csc(CSc2nnc3sc4ccccc4n23)c1`?
tim23-1 inh: 53.7*; NALP3 yeast inh: 16.3; CR mimetic SO: 94.0; TIM10 inh: 13.8; tim10-1 inh: 39.0; tim23-1 conf: 50.3*

Results for O=C(Nc1ccccc1)c1snc2c(=O)[nH]cnc12 ?
tim23-1 inh: 15.1; NALP3 yeast inh: 15.2; CR mimetic SO: 88.9; TIM10 inh: 3.2; tim10-1 inh: 19.8

What do the screens show for `N/C(=N\OC(=O)c1ccc(=O)n(Cc2ccccc2)c1)c1ccccn1`?
tim23-1 inh: 24.4; NALP3 yeast inh: 11.7; CR mimetic SO: 97.8; TIM10 inh: 14.5; tim10-1 inh: 28.4

How did Cc1cc(OCC(=O)NCC2CCC(C(=O)O)CC2)c2c(C)c(Cc3ccccc3)c(=O)oc2c1 (stereo unspecified) do in these assays?
tim23-1 inh: -3.5; NALP3 yeast inh: 4.1; CR mimetic SO: 86.4; TIM10 inh: 5.3; tim10-1 inh: 0.7

Results for O=C1C=C(c2ccc3c(c2)OCO3)C[C@@H](c2ccc(Cl)cc2)C1 ?
tim23-1 inh: 0.4; NALP3 yeast inh: 0.6; CR mimetic SO: 96.6; TIM10 inh: -5.1; tim10-1 inh: -3.9

What do the screens show for `CCCCCOc1ccc(C(=O)NCC2(c3ccccc3)CCOCC2)cc1`?
tim23-1 inh: 50.7*; NALP3 yeast inh: 27.2; CR mimetic SO: 93.7; TIM10 inh: 27.0; tim10-1 inh: 36.9; tim23-1 conf: 46.0*

Results for COc1ccc(/C=C/c2onc(C)c2S(=O)(=O)N2CCC(C(=O)N3CCC(C)CC3)CC2)cc1 ?
tim23-1 inh: 22.8; NALP3 yeast inh: 13.8; CR mimetic SO: 111.8; TIM10 inh: 10.8; tim10-1 inh: 13.6

Results for Cc1cc(O)c(C(=O)/C=C/c2ccccc2)c(=O)o1 ?
tim23-1 inh: 41.9; NALP3 yeast inh: 6.0; CR mimetic SO: 85.0; TIM10 inh: 13.1; tim10-1 inh: 29.6

Results for CC1CCCC(C)N1C(=O)COC(=O)c1ccc(S(=O)(=O)N(C)c2ccccc2)cc1 (stereo unspecified) ?
tim23-1 inh: 22.3; NALP3 yeast inh: 7.3; CR mimetic SO: 91.1; TIM10 inh: 15.1; tim10-1 inh: 0.6

Results for Cc1ccc2oc(C(Cl)(Cl)Cl)cc(=O)c2c1 ?
tim23-1 inh: 74.8*; NALP3 yeast inh: 23.7; CR mimetic SO: 99.6; TIM10 inh: 29.8; tim10-1 inh: 37.9; tim23-1 conf: 76.4*

What do the screens show for `Cc1ccc(C)c(S(=O)(=O)NNC(=O)c2sc(NS(=O)(=O)c3ccccc3)nc2C)c1`?
tim23-1 inh: -12.5; NALP3 yeast inh: -6.0; CR mimetic SO: 80.6; TIM10 inh: -1.3; tim10-1 inh: 1.0
